From PubChem BioAssay AID504832 (National Center for Advancing Translational Sciences (NCATS), 2011) come the findings set out here.

The campaign covered roughly 310,000 compounds. About 18,000 (5.8%) were called active. Not shown: some 22% with an inconclusive outcome. This excerpt belongs to a sample that is enriched for actives. A number with no mark means an inactive call. Calls follow the shape of the dose curve; as a rule, active = well fitted inhibition curve with a large enough effect; inconclusive = small, poorly fitted or top-dose-only effect, or another doubt; inactive = no such curve, though single readings can be large or run the other way.
% is scaled to controls: 0 for no effect and ±100 for the full control effect; potency is read from the fitted curve at half-maximal effect.

The nature of the test: Primary qHTS for delayed death inhibitors of the malarial parasite plastid, 48 hour incubation. The following applies: P. falciparum luciferase growth in erythrocytes; series mostly up to 28.7 µM; activity change, negative = inhibition: at the top concentration. An excerpt: The goal of this screen is to discover new antimalarial compounds that act by inhibiting the development of the apicoplast in the malarial parasite Plasmodium falciparum. The biochemical processes that make this organelle essential for erythrocytic stage parasites are not well understood. However, antibiotics such as azithromycin and tetracycline, which target the apicoplast translational machinery, have a potent antimalarial effect.
We have developed a cell-based assay that measures parasite growth based on the expression of an integrated copy of a firefly luciferase reporter. To detect small molecules that cause this "delayed death" phenotype, erythrocytes infected with the luciferase-expressing parasites were incubated with compounds for either one or two generations, corresponding to 48 and 96 hours, respectively. Compounds that inhibit parasite growth in the second generation, but not the first, should be enriched in antimalarials that target the apicoplast. Growth inhibition is detected by a decrease in luciferase activity.
Assay Provider: David Fidock and Eric Ekland, Columbia University
Keywords: NIH Roadmap, MLPCN, MLI, MLSMR, qHTS, NCGC, qHTS, malaria, luciferase, viability
Four microliters of culture medium (RPMI 1640 with 0.5% w/v Albumax (GIBCO), 24 mM sodium bicarbonate and 10 ug/mL gentamycin) were dispensed by a Multi-drop Combi into white solid 1536-well plates (Grenier) and 23 nL compound was added by a pin tool. Four microliters of infected erythrocytes (2% hematocrit, 0.1% parasitemia final concentration) in culture medium were dispensed and the plates incubated for 48 hours at 37 C in 5% CO2. Two microliters of luciferase detection reagent was added and luminescence was detected by a ViewLux (PerkinElmer) reader.
In general terms: In qHTS, concentration-response curves come from the screen itself.
As to `CC1CC(C)CN(C(=O)C2CC(=O)N(c3ccc(F)cc3)C2)C1` (stereo not given), the “activity change, negative = inhibition” value is 16.7%.

With `O=C(Nc1ccc(S(=O)(=O)N2CCCCC2)cc1)C1CC(=O)N(c2ccc(F)cc2)C1` (stereo not given), the Potency is 5.22 µM (active). With `Cc1cc(NC(=O)CCC(=O)N(CC(=O)NC2CCCC2)c2ccc(F)cc2)no1`, the “activity change, negative = inhibition” value was -1.77%. In the case of `CC[C@@H](C)[C@H](NC(=O)CCc1c(C)c2cc3c4c(oc3c(C)c2oc1=O)CCCC4)C(=O)O`, the “activity change, negative = inhibition” value was 12%.

As for `CCC(=O)Nc1ccc(-c2ccc(N3CCCCC3)nn2)cc1`, the “activity change, negative = inhibition” value is -19.4%. Take `CCOC(=O)c1c(C)[nH]c(C(=O)OCC(=O)c2ccc(OC)cc2OC)c1C`: the “activity change, negative = inhibition” value is 50.2%.

Regarding `CCN(c1ccccc1)S(=O)(=O)c1cccc(C(=O)NCc2ccccc2CN2CCOCC2)c1`, the Potency is 13.1 µM (active).

With `O=C(NCCCN1CCCC1=O)c1ccc(S(=O)(=O)Nc2ccccc2)cc1`, the “activity change, negative = inhibition” value was -8.62%. For the compound `COc1ccc(C(=O)n2nc(C)c(Br)c2C)cc1OC`, the “activity change, negative = inhibition” value is 43.6%. As for `COC(=O)c1ccc(C)c(NC(=O)C2CC(=O)N(C3CCCC(C)C3C)C2)c1` (stereo not given), the “activity change, negative = inhibition” value was -11.9%. Same read-out and setting: as for `COC(=O)c1ccc(N2CCOCC2)c(NC(=O)c2ccc3c(c2)OCCO3)c1`, the figure is -2.73%. For `O=C(NCc1ccccn1)C1CCN(S(=O)(=O)c2ccc(Br)cc2)CC1`, the “activity change, negative = inhibition” value is -26.8%. Regarding `Cc1cc(NC(=O)C(C)SCC(=O)Nc2ccccc2N2CCCCC2)no1` (stereo not given), the Potency was 8.28 µM (active). `CCN1CCN(c2ccc(S(=O)(=O)N3CCCCC3)cc2NC(=O)c2cccc(NC(C)=O)c2)CC1`: the Potency is 13.1 µM (active). As for `CN(C)CCCCCN(C)Cc1cc2ccccc2o1`, the Potency is 4.65 µM (active). On to `Cc1cc2nc3c(=O)n(Cc4ccccc4)c(=O)[nH]c3nc2cc1N`, for which the “activity change, negative = inhibition” value was -1.25%.

On to `CCOc1ncccc1C(=O)OCC(=O)c1c[nH]c2ccccc12`, for which the Potency is 13.1 µM (active).

As to `C=CCc1ccccc1OCC(O)CN1CCN(CCO)CC1` (stereo not given), the “activity change, negative = inhibition” value is -12.8%. Still for that read-out and setting: as for `O=C(Nc1cccc(C(F)(F)F)c1)c1cnccn1`, the figure is 33.4%. `CN(CC(=O)NCCN1CCOCC1)S(=O)(=O)c1ccc(F)cc1`: the “activity change, negative = inhibition” value was -3.21%. For the compound `O=C(NCCc1nnc2ccc(SCC(=O)N3CCOCC3)nn12)c1ccccc1`, the “activity change, negative = inhibition” value is 20.3%. Turning to `Cc1nnc(SCC(=O)NCc2ccccc2)s1`, the “activity change, negative = inhibition” value was -5.4%.

For `COc1ccccc1C(=O)NC(=O)COC(=O)C1CC1`, the “activity change, negative = inhibition” value is -1.65%.

Regarding `OC(COc1cccc2ccccc12)CN1CCN(c2ccccn2)CC1` (stereo not given), the “activity change, negative = inhibition” value is 8.07%. Still for that read-out and setting: under `O=S(=O)(c1ccc(F)cc1)N1CCN(Cc2ccccc2C(F)(F)F)CC1` stands -6%. As to `Cc1ccc(N(CC(=O)Nc2cc(C)cc(C)c2)S(=O)(=O)c2cccc3nonc23)cc1`, the “activity change, negative = inhibition” value was -5.21%. As for `COCCOC(=O)c1[nH]c2c(c1C)C(=O)CC(c1ccc(OC)cc1)C2` (stereo not given), the “activity change, negative = inhibition” value was 10.8%.

As to `C/C=N/N(c1ccccc1)c1ccccc1`, the Potency was 10.4 µM (active).

On to `COc1cccc(C(O)c2nc3ccccc3n2C)c1` (stereo not given), for which the “activity change, negative = inhibition” value is 12%.

With `CCNC(=O)N1CCN(S(=O)(=O)c2ccc3c(c2)OCCCO3)CC1`, the “activity change, negative = inhibition” value was 1.67%. As to `CCc1ccc(NC(=O)C(=O)NNC(=O)c2cccs2)cc1`, the “activity change, negative = inhibition” value is 74.2%. Consider `Cc1ccc(CN(C)Cc2cc(=O)oc3cc(C)c(Cl)cc23)cc1`, for which the “activity change, negative = inhibition” value was -1.04%. With `COC(=O)C1=C(C)N(C)C(C)=C(C(=O)OC)C1c1cccc(Br)c1`, the Potency is 8.28 µM (active). Take `Cc1sc2ncn(CC(=O)NCCN(C)C)c(=O)c2c1S(=O)(=O)N1CCC(C)CC1`: the “activity change, negative = inhibition” value was 4.82%. As for `N/C(=N\OC(=O)Cc1ccccc1[N+](=O)[O-])c1ccc(Br)cc1`, the “activity change, negative = inhibition” value is -9.12%. As for `CC#CC[N+](C)(C)CCCCCC`, the Potency was 10.4 µM (active).

For `CCc1nn(CCCC(=O)NCc2ccc(C)cc2)c(=O)c2cc3occc3n12`, the “activity change, negative = inhibition” value is 0%. Regarding `CCN(c1ccccc1)S(=O)(=O)c1cc2c(cc1C)n(C)c(=O)c(=O)n2C`, the “activity change, negative = inhibition” value was 19.7%. `O=C(CN(C(=O)CCC(=O)Nc1nccs1)c1ccc(F)cc1)NCc1ccc2c(c1)OCO2`: the “activity change, negative = inhibition” value is -25.3%. With `CNS(=O)(=O)c1ccc(NC(=O)C2CC(=O)N(c3ccc(Cl)cc3)C2)cc1` (stereo not given), the “activity change, negative = inhibition” value was -7.43%. On to `COc1cccc(-c2nc(CS(=O)CC(=O)NCc3ccc(F)cc3)c(C)o2)c1` (stereo not given), for which the “activity change, negative = inhibition” value is 27.8%. In the case of `COc1cccc(N2CC(C(=O)NCc3n[nH]c(=O)c4ccccc34)CC2=O)c1` (stereo not given), the “activity change, negative = inhibition” value is -12.8%. On the same count and under the same terms, under `C=CCn1c(N)cc(=O)nc1SCC(=O)Nc1cccc2ccccc12` stands 1.48%; under `COC(=O)C1CCCCN1C(=O)c1ccc(OC2CCN(C(C)=O)CC2)c(OC)c1` (stereo not given), 2.55%; under `CC(NC(=O)CNC(=O)Cc1cccc2ccccc12)c1ccc(S(N)(=O)=O)cc1` (stereo not given), -6.83%.

Turning to `COc1ccc(O)c(/C=N/N=C/c2cccc([N+](=O)[O-])c2)c1`, the “activity change, negative = inhibition” value is 3.03%. Still for that read-out and setting: as for `O=C(NC1CCCC1)C1CC(=O)N(c2ccc(F)cc2)C1` (stereo not given), the figure is 46.9%. As for `O=C(NNC(=O)c1cccnc1)Nc1ccccc1`, the “activity change, negative = inhibition” value is -5.94%. Consider `O=C(NCCN1CCOCC1)/C(=C/c1ccc(F)cc1)NC(=O)c1ccccc1`, for which the “activity change, negative = inhibition” value was 15.1%. As to `CN(CC(=O)Nc1cccc(F)c1)C(=O)C1=COCCO1`, the “activity change, negative = inhibition” value was -28.3%.
